In the library only some 3.6% were active in any assay of this set; here they are far more common.
GDH-TPI counter-1: GDH-TPI coupling enzyme inhibitors, primary screen, artefact control for M. tuberculosis FBA inhibitor project, biochemical, absorbance, full deck; GDH-TPI coupled enzyme counterscreen, NADH absorbance; inhibition, % at 4.8 µM; 360,000 tested, 1.2% active; AID 588335, 2011; in the data active = inhibition above about 30%;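 note: 0% = DMSO wells and 100% = wells lacking the enzyme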
Mtb hypoxia inh: PubChem AID 1159583 | 300,000 tested, 0.1% active | fluorescence inhibition, % (no concentration beside the values) | M. tuberculosis hypoxia-regulated fluorescent reporter, fluorescence; in the data active = fluorescence inhibition mostly above about 23%, no sharp cut-off; inactive = mostly below about 17%
Mtb bLac sens: beta-lactam sensitization of Mtb H37Rv, H37Rv; inhibition, % at 25 µM; M. tuberculosis H37Rv growth with meropenem, percent inhibition; 330,000 tested, 0.27% active; call rule not given here;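 note: growth measured after seven days incubation then overnight dye step; 0% = bacteria only wells and 100% = bacteria with antibiotic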
FBA Mtb inh: Mtb FBA enzyme inhibitors, primary screen, biochemical, fluorescence, strain H37Rv; purified M. tuberculosis FBA, fluorescence read-out; inhibition, % at 1 µM; 360,000 tested, 2.3% active;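 note: 0% = vehicle and 100% = reference inhibitor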
Target sequence (P9WQA3 whole entry, looked up): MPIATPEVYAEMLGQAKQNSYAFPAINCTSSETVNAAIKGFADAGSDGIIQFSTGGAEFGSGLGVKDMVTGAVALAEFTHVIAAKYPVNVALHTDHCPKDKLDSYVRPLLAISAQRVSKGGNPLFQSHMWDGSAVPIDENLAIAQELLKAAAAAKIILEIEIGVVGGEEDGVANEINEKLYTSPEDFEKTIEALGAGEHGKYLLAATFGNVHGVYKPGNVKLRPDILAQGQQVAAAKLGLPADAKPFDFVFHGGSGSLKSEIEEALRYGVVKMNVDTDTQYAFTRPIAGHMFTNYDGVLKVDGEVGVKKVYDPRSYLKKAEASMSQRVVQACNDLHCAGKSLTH
DUSP3 inh: VHR1 phosphatase inhibitors, primary screen, biochemical, absorbance, uHTS | Dual specificity protein phosphatase 3 (Homo sapiens), P51452 | recombinant VHR phosphatase, pNPP absorbance | inhibition, % at 13.3 µM | 290,000 tested, 0.52% active; in the data active = inhibition above about 50%
Target sequence (P51452 whole entry, looked up): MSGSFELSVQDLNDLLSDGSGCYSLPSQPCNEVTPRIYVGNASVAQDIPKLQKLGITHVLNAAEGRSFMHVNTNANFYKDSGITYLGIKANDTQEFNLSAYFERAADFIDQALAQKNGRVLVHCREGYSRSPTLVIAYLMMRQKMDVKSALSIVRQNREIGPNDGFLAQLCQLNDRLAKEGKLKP
Mtb FBA inh conf: M. tuberculosis aldolase blockers, biochemical, fluorescence, strain H37Rv, confirmation; shares compounds with FBA Mtb inh; purified M. tuberculosis FBA, fluorescence read-out; inhibition, % at 1 µM; 5,600 tested, 78% active; AID 651616, 2012;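 note: 0% = vehicle wells and 100% = reference inhibitor wells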
GDH-TPI counter-2: GDH-TPI coupling enzyme inhibitors, artefact control for M. tuberculosis FBA inhibitor project, biochemical, fluorescence, high throughput. shares compounds with FBA Mtb inh. GDH-TPI coupled enzyme counterscreen. inhibition, % at 1 µM. 5,600 tested, 81% active; in the data active = inhibition above about 10%
GDH-TPI DR: GDH-TPI coupling enzyme inhibitors, dose response, artefact control for M. tuberculosis FBA inhibitor project, biochemical, fluorescence, IC50 | IC50, µM | shares compounds with FBA Mtb inh | 170 tested, 79% active | AID 652145, 2013 | GDH-TPI coupled enzyme assay, artifact counterscreen; call rule not given here
Numbers without * were called inactive; / = no result given; + = active, no number. Cut-off read from the data, not from the text of the source, unless noted: active = inhibition above about 27%; inactive = the rest.

SMILES	GDH-TPI counter-1	Mtb hypoxia inh	Mtb bLac sens	FBA Mtb inh	DUSP3 inh	Mtb FBA inh conf	GDH-TPI counter-2	others
COCCNC(=O)CSc1nc2cc(OC)c(OC)cc2c(=O)n1CCC1=CCCCC1	8	9	/	-1	-14	/	/
CC(C)CC(CC#N)N1CCN(Cc2ccccc2)CCC1=O (stereo not given)	/	1	/	/	/	/	/
COc1ccc2c(c1OC)C(=O)N1C(C(=O)O)Cc3c([nH]c4ccccc34)C21 (stereo not given)	0	3	2	36*	-12	107*	89*
Cc1cccc(C(=O)N(C)c2nnc(-c3ccncc3)s2)c1	6	/	7	0	/	/	/
O=C(O)CCn1c(CO)nc2ccccc21	5	7	3	1	-10	/	/
CCOC(=O)N1CCC(NC(=O)CCN2C(=O)C3C4C=CC(C4)C3C2=O)CC1 (stereo not given)	-5	/	-8	84*	0	+	+
COC(=O)C1=C(c2ccc3ccccc3c2)CC2CCC1N2C(=O)NC1CC1 (stereo not given)	/	6	/	/	/	/	/
COc1ccccc1NC(=O)NNC(=O)c1ccc2ccccc2c1O	6	10	16	32*	8	143*	113*
CCCOc1ccccc1-c1nc2c([nH]1)c(=O)[nH]c(=O)n2C	28	/	15	59*	-2	66*	44*
CC(C)c1ccc(NC2CCCN(C(=O)c3cccc4nccnc34)C2)cc1 (stereo not given)	-2	-5	4	-1	8	/	/
N#Cc1c(C(F)(F)F)cc(-c2ccco2)nc1SCc1ccccn1	13	4	3	19	-3	/	/
CC(C)SCC(=O)Nc1ncc2c(n1)-c1ccccc1CC2	7	10	2	29*	17	3	2
COCc1c(C(=O)NN=Cc2c[nH]c3ccccc23)nnn1-c1nonc1N	/	-3	/	/	/	/	/
CCn1c2ccc(C)cc2c2nnc(SCCN3CCOCC3)nc21	27	13	-4	-3	30	/	/
CCOc1ccc(-n2nc(C(=O)NCCOC)c3ccccc3c2=O)cc1	6	/	-4	68*	3	+	191*
CCCn1nc2cc(C(=O)NCc3ccc(OC(F)(F)F)cc3)ccc2c1OCC	1	-8	-2	37*	-2	102*	81*
CSCCC(C(=O)NCCCCCCCCCCC(=O)N1CCN(C(=O)OC(C)(C)C)CC1)n1cc(CCO)nn1 (stereo not given)	/	-2	/	/	/	/	/
Cc1cc(N/N=C/c2ccc(N(C)C)cc2)c2ccccc2n1	31*	/	2	28*	11	+	167*
Cc1cn2c(nc(=O)c3cccnc32)s1	15	-3	3	36*	-5	107*	87*
Cc1ccc(SC(CCN2CCC(C)CCC2=O)c2ccccc2)cc1 (stereo not given)	/	19	/	/	/	/	/
CCOC(=O)N1CCc2cc(OC)c(OC)c3c2c1cc1cc(OC)c(OC)cc13	9	/	/	38*	/	12	-1	GDH-TPI DR=5.5*
O=C(N1CCOCC1)N1CCN(c2nc(-c3ccccc3)cs2)CC1	11	5	/	3	3	/	/
CCN(CC)C(=O)c1c(-c2ccccc2)oc2ccc(OC)cc12	-4	15	3	0	12	/	/
CC1CCc2c(sc(Nc3nc4c(F)cccc4s3)c2C(N)=O)C1 (stereo not given)	15	8	63	28*	7	113*	99*
CCN(CC)C(=O)[C@H]1C[C@H](CC(=O)NCCc2ccccn2)C(=O)N2CCc3c([nH]c4cc(-c5ccco5)ccc34)[C@]12C	9	-2	/	40*	/	52*	44*
SMILES	GDH-TPI counter-1	Mtb hypoxia inh	Mtb bLac sens	FBA Mtb inh	DUSP3 inh	Mtb FBA inh conf	GDH-TPI counter-2	others
COC1C=CC(CNC(=O)c2cc3c(=O)n4cccc(C)c4nc3n2C)(OC)O1 (stereo not given)	23	15	-8	36*	-21	176*	109*
O=C(CN1CCN(Cc2ccccc2Cl)CC1)NN=Cc1ccco1	/	14	/	/	/	/	/
CCC(C)NC(=O)Cc1cn(C)c2ccccc12 (stereo not given)	-7	14	3	102*	12	9	-3
c1cncc(C2Nc3ccccc3-c3nc4ccccc4n32)c1 (stereo not given)	8	-5	2	36*	22	115*	92*
O=C(COc1nnc2ccccn12)N1CCN(S(=O)(=O)c2ccccc2)CC1	2	/	-6	35*	/	-5	-3
CCOc1ccc2oc(C(=O)OCC(=O)N3CCCC(C)C3)c(C)c2c1 (stereo not given)	4	7	36	49*	/	95*	78*
Cc1cc2cc(CN(Cc3ccco3)S(=O)(=O)c3c(C)ccc4nsnc34)c(=O)[nH]c2cc1C	17	-1	-2	-2	26	/	/
COc1ccc2nc3oc(C(=O)N4CC(C)CC(C)C4)cc3cc2c1 (stereo not given)	17	20	29	56*	19	-1	-4
CC1CC(C)CN(C(=O)Cn2c(SCC(=O)N3CCc4ccccc4C3)nc3ccccc32)C1 (stereo not given)	-3	/	6	48*	48	69*	49*
COc1ccccc1-c1nc(-c2cccc(C)c2)no1	1	/	52	81*	-6	76*	54*
O=S(=O)(c1ccc2ccccc2c1)N1C=CC(C(F)(F)F)=NCC1	10	/	-8	86*	-13	-9	-5
Cc1cccc2c(C(=O)O)c3c(nc12)CCCCC3	3	/	-11	1	13	/	/
Clc1ccc(C[n+]2c(-c3ccccc3)cc(-c3ccccc3)cc2-c2ccccc2)cc1	15	/	100	38*	/	22	13*
CC(C)COC(=O)C(C)Nc1n[nH]c(=S)[nH]c1=O (stereo not given)	11	3	0	53*	22	4	-3
Cc1ccc(S(=O)(=O)N2C(c3ccc(Cl)cc3)CC=C(C(=O)O)C2c2cccc(Cl)c2)cc1 (stereo not given)	/	8	/	/	/	/	/
OCCOCCNc1ncnc2sc(-c3ccccc3)cc12	15	/	15	32*	28	11	15*
Cc1cc([N+](=O)[O-])ccc1NC(=O)C=Cc1cccs1	/	4	/	/	/	/	/
Cc1ccc(C=NN2C(=O)c3ccccc3NC2c2ccc(C)cc2)cc1 (stereo not given)	/	5	/	/	/	/	/
